From PubChem BioAssay (EPA / NIEHS)
Inconclusive results are not listed. The source made the active and inactive calls. How the source made its calls, unless noted: active means hit-call score of the fitted dose curve at least 0.9, where 1 is the maximum; inactive means score below 0.9.

Legend:
[1] = biological target: zebrafish Thyroid Hormone Receptor beta (TRb), thrb (gene 30607) (UniProt Q9PVE4); experiment: ATG_zfTRb_XSP2: Attagene TRANS-FACTORIAL Multi-Species (XSP1) HepG2 Assay for zebrafish Thyroid Hormone Receptor beta (TRb) (AID 2283836; active means hit-call score of the fitted dose curve at least 0.9, where 1 is the maximum)
zebrafish Thyroid Hormone Receptor beta (TRb), thrb (gene 30607), sequence (Q9PVE4 whole entry, looked up): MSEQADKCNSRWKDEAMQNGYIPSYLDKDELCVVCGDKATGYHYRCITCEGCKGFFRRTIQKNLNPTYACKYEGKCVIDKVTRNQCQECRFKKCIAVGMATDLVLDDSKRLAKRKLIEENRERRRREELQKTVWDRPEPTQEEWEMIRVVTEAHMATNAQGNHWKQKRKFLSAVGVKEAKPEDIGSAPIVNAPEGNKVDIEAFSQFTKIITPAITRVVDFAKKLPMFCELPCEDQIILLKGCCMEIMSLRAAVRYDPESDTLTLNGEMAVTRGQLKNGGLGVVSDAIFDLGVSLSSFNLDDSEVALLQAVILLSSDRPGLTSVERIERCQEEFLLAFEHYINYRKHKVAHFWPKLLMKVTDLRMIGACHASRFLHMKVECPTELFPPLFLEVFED
How it was run: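 Multiplexed trans-activation in HepG2 cells, 24 h treatment, with reporter mRNA read by RT-PCR and capillary electrophoresis. Gain-of-signal against DMSO.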

[2] = biological target: human Thyroid hormone Receptor beta (TRb), THRB (gene 7068) (UniProt P10828); experiment: ATG_hTRb_XSP2: Attagene TRANS-FACTORIAL Multi-Species (XSP2) HepG2 Assay for human Thyroid hormone Receptor beta (TRb) (AID 2283840; active means hit-call score of the fitted dose curve at least 0.9, where 1 is the maximum;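 further: actives raise reporter mRNA so potency reflects agonist-like gain of signal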)
human Thyroid hormone Receptor beta (TRb), THRB (gene 7068), sequence (P10828 whole entry, looked up, the tested form may be a part): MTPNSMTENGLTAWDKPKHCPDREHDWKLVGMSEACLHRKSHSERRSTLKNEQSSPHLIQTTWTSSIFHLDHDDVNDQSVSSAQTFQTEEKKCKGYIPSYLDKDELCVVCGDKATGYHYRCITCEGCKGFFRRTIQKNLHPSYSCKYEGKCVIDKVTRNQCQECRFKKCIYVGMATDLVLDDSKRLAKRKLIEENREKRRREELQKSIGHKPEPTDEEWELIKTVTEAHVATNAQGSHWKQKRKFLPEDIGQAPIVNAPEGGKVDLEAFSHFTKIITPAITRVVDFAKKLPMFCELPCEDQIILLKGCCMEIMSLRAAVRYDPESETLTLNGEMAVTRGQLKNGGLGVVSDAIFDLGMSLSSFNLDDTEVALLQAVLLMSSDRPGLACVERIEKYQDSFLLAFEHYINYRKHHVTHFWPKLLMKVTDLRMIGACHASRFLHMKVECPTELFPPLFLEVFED
How it was run: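 HepG2 cells were transiently transfected with GAL4-UAS multiplexed reporter units expressing chimeric NR-Gal4 proteins, dosed 24 h; reporter mRNA was quantified by RT-PCR, fluorescent labeling, HpaI digestion and capillary electrophoresis, fitted for gain of signal versus DMSO.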

[3] = CEETOX_H295R_11DCORT_noMTC: CeeTox H295R High-throughput Steroidogenesis Assay for 11-Deoxycortisol (11DCORT), maximum tolerated concentration (MTC) filtered results only (AID 2283911); conditions: actives raise or lower the signal
How it was run: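 HPLC-MS/MS read-out of 11-deoxycortisol after MTBE extraction of H295R medium. Cells: forskolin 10 uM pre-stimulation 48 h, chemical 48 h, 0.1% DMSO final. Bidirectional fit vs DMSO baseline; no MTC filtering.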

[4] = CEETOX_H295R_OHPREG_noMTC: CeeTox H295R High-throughput Steroidogenesis Assay for OH-Pregnenolone (OHPREG), maximum tolerated concentration (MTC) filtered results only (AID 2283912); conditions: actives raise or lower the signal
How it was run: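 Readout is HPLC-MS/MS quantification of 17alpha-hydroxypregnenolone released by forskolin-stimulated H295R cells over 48 h of chemical exposure, DMSO as baseline.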

[5] = CEETOX_H295R_OHPROG_noMTC: CeeTox H295R High-throughput Steroidogenesis Assay for OH-Progesterone (OHPROG), maximum tolerated concentration (MTC) filtered results only (AID 2283914); conditions: actives raise or lower the signal
How it was run: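 Analysis uses all tested concentrations, without maximum-tolerated-concentration screening by MTT. H295R cells, forskolin-primed (10 uM, 48 h), receive chemical for 48 h; hormone in medium measured by HPLC-MS/MS, with bidirectional curve fitting against DMSO.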

[6] = CEETOX_H295R_ANDR_noMTC: CeeTox H295R High-throughput Steroidogenesis Assay for Androstenedione (ANDR), maximum tolerated concentration (MTC) filtered results only (AID 2283915); conditions: actives raise or lower the signal
Procedure: CEETOX_H295R is a cell-based, multiplexed-readout assay that uses H295R, a human adrenal gland cell line, with measurements taken at 48 hours after chemical dosing in a 96-well plate.CEETOX_H295R_ANDR_noMTC is one of 12 assay component(s) measured or calculated from the CEETOX_H295R assay (11 hormones and 1 viability assay). It is designed to make measurements of hormone induction, a form of inducible reporter, as detected with absorbance signals by HPLC-MS-MS technology. The concentrations for these components have not been pre-filtered for the maximum tolerated concentration (MTC) based on the MTT assay (_noMTC).Data from the assay component CEETOX_H295R_ANDR_noMTC was analyzed into 1 assay endpoint. This assay endpoint, CEETOX_H295R_ANDR_noMTC, was analyzed with bidirectional fitting relative to DMSO as the negative control and baseline of activity. […]
Cell culture and media preparation procedures were conducted in accordance with OECD Test No. 456 guidelines, with minor modifications. […] For steroid quantification, media samples were shipped to OpAns, LLC (Durham, NC) on dry ice, and samples were thawed to room temperature prior to liquid-liquid extraction. […] Steroid hormones were separated by HPLC, eluted using a reverse phase C18 gradient with electrospray positive ionization, followed by quantification by tandem mass spectrometry (MS/MS). […]

[7] = CEETOX_H295R_CORTISOL_noMTC: CeeTox H295R High-throughput Steroidogenesis Assay for Cortisol, maximum tolerated concentration (MTC) filtered results only (AID 2283916); conditions: actives raise or lower the signal
How it was run: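 H295R adrenal cells were pre-stimulated 48 h with 10 uM forskolin, then exposed 48 h to test chemical in 0.1% DMSO. Medium cortisol was measured by MTBE extraction and HPLC-MS/MS; bidirectional fit versus DMSO, concentrations not MTC-filtered.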

[8] = CEETOX_H295R_CORTIC_noMTC: CeeTox H295R High-throughput Steroidogenesis Assay for Corticosterone (CORTIC), maximum tolerated concentration (MTC) filtered results only (AID 2283917); conditions: actives raise or lower the signal
How it was run: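 Forskolin-stimulated (10 uM, 48 h) H295R cells are dosed 48 h with chemical in DMSO (0.1% final); corticosterone change is quantified by HPLC-MS/MS and fitted bidirectionally against DMSO, unfiltered for MTT-derived MTC.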

[9] = CEETOX_H295R_DOC_noMTC: CeeTox H295R High-throughput Steroidogenesis Assay for DOC, maximum tolerated concentration (MTC) filtered results only (AID 2283918); conditions: actives raise or lower the signal
How it was run: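 H295R cells prestimulated 48 h with 10 uM forskolin, then exposed 48 h to test chemical (0.1% DMSO final). Medium 11-deoxycorticosterone extracted with MTBE, quantified by HPLC-MS/MS; bidirectional fit versus DMSO, concentrations not MTC-filtered.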

Measured: AC50

C[C@]12CC[C@@H]3c4ccc(O)cc4CC[C@H]3[C@@H]1C[C@@H](O)[C@@H]2O
inactive: [1] | [2]

C/C=C/C(=O)C1=C(C)CCCC1(C)C
active: [5] 37.1 µM | [6] 31.3 µM | [9] 12.2 µM
inactive: [3] | [4] | [7] | [8]
